Data taken from PubChem BioAssay AID1159580 (chemical genetic matrix, 2015).
In all, about 5,500 compounds went through this assay and about 2,000 (36%) were called active. Roughly 18% stayed inconclusive and do not appear here. No stated cut-off is given here; in the data, active means normalized growth mostly below about 0.91 (no sharp cut-off); inconclusive means no clear call, values can overlap the other calls; inactive means mostly above about 0.92. Some of the results follow.

Test: chemical genetic growth profiling, strain panel (AID 1159580);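 further: tested at 20 µM; growth read once vehicle control cultures reached saturation at 30 °C; 1 = growth at the plate median or of vehicle wells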
Details: growth OD

Measured: normalized growth

COc1cc(OC)cc(OC)c1
inactive: S. cerevisiae deletion strains, locus YAL013W, strain DEP1, stronger effect = lower value 1.01 | S. cerevisiae deletion strains, locus YBR021W, strain FUR4, stronger effect = lower value 1.02 | S. cerevisiae deletion strains, locus YBR229C, strain ROT2, stronger effect = lower value 1.01 | S. cerevisiae deletion strains, locus YDL035C, strain GPR1, stronger effect = lower value 1.02 | S. cerevisiae deletion strains, locus YDL074C, strain BRE1, stronger effect = lower value 1.01 | S. cerevisiae deletion strains, locus YDL101C, strain DUN1, stronger effect = lower value 1 | S. cerevisiae deletion strains, locus YDL134C, strain PPH21, stronger effect = lower value 1 | S. cerevisiae deletion strains, locus YDL185W, strain tfp1, stronger effect = lower value 0.982 | S. cerevisiae deletion strains, locus YDR150W, strain NUM1, stronger effect = lower value 1.01 | S. cerevisiae deletion strains, locus YDR162C, strain NBP2, stronger effect = lower value 1.02 | S. cerevisiae deletion strains, locus YEL061C, strain CIN8, stronger effect = lower value 1 | S. cerevisiae deletion strains, locus YER155C, strain BEM2, stronger effect = lower value 1.01 | S. cerevisiae deletion strains, locus YER167W, strain BCK2, stronger effect = lower value 1.01 | S. cerevisiae deletion strains, locus YGL248W, strain PDE1, stronger effect = lower value 1.01 | S. cerevisiae deletion strains, locus YGR078C, strain PAC10, stronger effect = lower value 1.01 | S. cerevisiae deletion strains, locus YGR229C, strain SMI1, stronger effect = lower value 1 | S. cerevisiae deletion strains, locus YHR030C, strain SLT2, stronger effect = lower value 1.01 | S. cerevisiae deletion strains, locus YHR129C, strain ARP1, stronger effect = lower value 1.01 | S. cerevisiae deletion strains, locus YIL066C, strain RNR3, stronger effect = lower value 1.01 | S. cerevisiae deletion strains, locus YIL073C, strain SPO22, stronger effect = lower value 1 | S. cerevisiae deletion strains, locus YJL095W, strain BCK1, stronger effect = lower value 1.01 | S. cerevisiae deletion strains, locus YJL134W, strain LCB3, stronger effect = lower value 1 | S. cerevisiae deletion strains, locus YJL187C, strain SWE1 (second series), stronger effect = lower value 1.02 | S. cerevisiae deletion strains, locus YJR043C, strain POL32, stronger effect = lower value 0.994 | S. cerevisiae deletion strains, locus YJR075W, strain HOC1, stronger effect = lower value 1 | S. cerevisiae deletion strains, locus YKL009W, strain mrt4, stronger effect = lower value 0.898 | S. cerevisiae deletion strains, locus YKL068W, stronger effect = lower value 1 | S. cerevisiae deletion strains, locus YKL190W, strain CNB1, stronger effect = lower value 1.01 | S. cerevisiae deletion strains, locus YLR039C, strain RIC1, stronger effect = lower value 1.01 | S. cerevisiae deletion strains, locus YLR058C, strain SHM2, stronger effect = lower value 1.01 | S. cerevisiae deletion strains, locus YLR262C, strain YPT6, stronger effect = lower value 1.04 | S. cerevisiae deletion strains, locus YLR330W, strain CHS5, stronger effect = lower value 1 | S. cerevisiae deletion strains, locus YLR342W, strain FKS1 (second series), stronger effect = lower value 0.983 | S. cerevisiae deletion strains, locus YML016C, strain PPZ1, stronger effect = lower value 1 | S. cerevisiae deletion strains, locus YMR263W, strain SAP30, stronger effect = lower value 1.02 | S. cerevisiae deletion strains, locus YMR307W, strain GAS1, stronger effect = lower value 0.961 | S. cerevisiae deletion strains, locus YNL067W, strain RPL9B, stronger effect = lower value 1.02 | S. cerevisiae deletion strains, locus YNL128W, strain TEP1, stronger effect = lower value 1.02 | S. cerevisiae deletion strains, locus YNL153C, strain GIM3, stronger effect = lower value 1.02 | S. cerevisiae deletion strains, locus YNL233W, strain BNI4, stronger effect = lower value 1.02 | S. cerevisiae deletion strains, locus YNL322C, strain KRE1, stronger effect = lower value 1.01 | S. cerevisiae deletion strains, locus YNR052C, strain pop2, stronger effect = lower value 1 | S. cerevisiae deletion strains, locus YOL006C, strain TOP1, stronger effect = lower value 0.948 | S. cerevisiae deletion strains, locus YOR061W, strain CKA2, stronger effect = lower value 1 | S. cerevisiae deletion strains, locus YOR069W, strain VPS5, stronger effect = lower value 1 | S. cerevisiae deletion strains, locus YOR144C, strain elg1, stronger effect = lower value 0.997 | S. cerevisiae deletion strains, locus YPL055C, strain LGE1, stronger effect = lower value 1.02 | S. cerevisiae deletion strains, locus YPL241C, strain CIN2, stronger effect = lower value 1.01 | S. cerevisiae deletion strains, locus YPR141C, strain kar3, stronger effect = lower value 1.01 | S. cerevisiae strains, strain wild type, stronger effect = lower value 1.01
active: S. cerevisiae deletion strains, locus YCL029C, strain bik1, stronger effect = lower value 0.743 | S. cerevisiae deletion strains, locus YDL192W, strain arf1, stronger effect = lower value 0.102 | S. cerevisiae deletion strains, locus YDR101C, strain arx1, stronger effect = lower value 0.529 | S. cerevisiae deletion strains, locus YDR318W, strain mcm21, stronger effect = lower value 0.0697 | S. cerevisiae deletion strains, locus YDR388W, stronger effect = lower value 0.0643 | S. cerevisiae deletion strains, locus YDR502C, strain sam2, stronger effect = lower value 0.159 | S. cerevisiae deletion strains, locus YER110C, stronger effect = lower value 0.305 | S. cerevisiae deletion strains, locus YGL078C, strain dbp3, stronger effect = lower value 0.299 | S. cerevisiae deletion strains, locus YGL086W, strain mad1, stronger effect = lower value 0.0586 | S. cerevisiae deletion strains, locus YGR135W, strain pre9, stronger effect = lower value 0.0735 | S. cerevisiae deletion strains, locus YGR252W, strain gcn5, stronger effect = lower value 0.24 | S. cerevisiae deletion strains, locus YHR079C, strain IRE1 (second series), stronger effect = lower value 0.598 | S. cerevisiae deletion strains, locus YHR094C, strain hxt1, stronger effect = lower value 0.147 | S. cerevisiae deletion strains, locus YHR200W, strain rpn10, stronger effect = lower value 0.124 | S. cerevisiae deletion strains, locus YIL125W, strain kgd1, stronger effect = lower value 0.263 | S. cerevisiae deletion strains, locus YIR030C, strain dcg1, stronger effect = lower value 0.317 | S. cerevisiae deletion strains, locus YJL168C, strain set2, stronger effect = lower value 0.206 | S. cerevisiae deletion strains, locus YKL085W, strain MDH1 (second series), stronger effect = lower value 0.211 | S. cerevisiae deletion strains, locus YKL085W, strain MDH1, stronger effect = lower value 0.211 | S. cerevisiae deletion strains, locus YKR001C, strain vps1, stronger effect = lower value 0.127 | S. cerevisiae deletion strains, locus YLR102C, strain apc9, stronger effect = lower value 0.106 | S. cerevisiae deletion strains, locus YLR268W, strain sec22, stronger effect = lower value 0.0897 | S. cerevisiae deletion strains, locus YLR371W, strain rom2, stronger effect = lower value 0.0926 | S. cerevisiae deletion strains, locus YLR418C, strain cdc73, stronger effect = lower value 0.104 | S. cerevisiae deletion strains, locus YML032C, strain rad52, stronger effect = lower value 0.853 | S. cerevisiae deletion strains, locus YML124C, strain tub3, stronger effect = lower value 0.181 | S. cerevisiae deletion strains, locus YMR078C, strain ctf18, stronger effect = lower value 0.231 | S. cerevisiae deletion strains, locus YMR223W, strain ubp8, stronger effect = lower value 0.0875 | S. cerevisiae deletion strains, locus YNL250W, strain rad50, stronger effect = lower value 0.725 | S. cerevisiae deletion strains, locus YNL271C, strain bni1, stronger effect = lower value 0.351 | S. cerevisiae deletion strains, locus YNL298W, strain CLA4, stronger effect = lower value 0.725 | S. cerevisiae deletion strains, locus YNL307C, strain MCK1, stronger effect = lower value 0.0671 | S. cerevisiae deletion strains, locus YOL147C, strain pex11, stronger effect = lower value 0.838 | S. cerevisiae deletion strains, locus YOR136W, strain idh2, stronger effect = lower value 0.104 | S. cerevisiae deletion strains, locus YOR184W, strain ser1, stronger effect = lower value 0.0729 | S. cerevisiae deletion strains, locus YOR316C, strain cot1, stronger effect = lower value 0.096 | S. cerevisiae deletion strains, locus YPR119W, strain clb2, stronger effect = lower value 0.169 | S. cerevisiae deletion strains, locus YPR163C, strain tif3, stronger effect = lower value 0.0751 | S. cerevisiae deletion strains, locus YPR167C, strain met16, stronger effect = lower value 0.0964 | S. cerevisiae deletion strains, strain wtn01, stronger effect = lower value 0.0632
